Compounds with a hit are over-represented: about 6.6% of the library has one in this group of screens.
HT1080 IDH1KD tx = HT-1080 IDH1 knockdown cell toxicity (counter line); 360,000 compounds, 2% hits; HT-1080 IDH1 knockdown viability, ATP luminescence, 48 h; Potency, µM (highest dose often 46.1 µM), most hits filed as cytotoxic
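Cytotoxicity counter-line: IDH1KD HT-1080, 48 h, CellTiter-Glo. Curves classed by r2, magnitude and activity.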
KB-3-1 tox = kills parental KB-3-1 adenocarcinoma cells; AID 1347075; 400,000 compounds, 1.4% hits; Potency, µM (highest dose often 46.1 µM), most hits filed as cytotoxic; KB-3-1 viability, CellTiter-Glo ATP luminescence, 72 h; further: nearly all actives have a fitted effect of over 60% in size
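KB-3-1 parental drug-naive adenocarcinoma cells in DMEM/10% FBS, incubated 72 h at 37 C with pin-transferred compounds across a concentration series. Viability by CellTiter-Glo luminescence; concentration-response curves fitted after normalization.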
TGFb SMAD3 inh = blocks TGF-b signaling | 410,000 compounds, 1.2% hits | HepG2 CAGA-GFP TGF-b/SMAD3 reporter, GFP fluorescence, 18 h; TGF-beta stimulated, 500 pg/mL final | AID 588855 | Potency, µM (doses to about 46.1 µM), actives largely listed as inhibitors; further: nearly all actives have a fitted effect of over 65% in size
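Read-out: total well GFP (ex488/em500-530) summed from mean per-cell fluorescence. Cells: HEPG2 CAGA-GFP, 1% FBS DMEM, 18 h at 37 degrees C with 500 pg/mL final TGF-beta. Unstimulated wells served as the full-inhibition control; stimulated DMSO wells = 0%.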
HT1080-NT tox = kills 2HG-producing HT-1080-NT fibrosarcoma cells; Potency, µM (doses to about 46.1 µM), actives largely listed as cytotoxic; HT-1080-NT fibrosarcoma viability, CellTiter-Glo ATP luminescence, 48 h; 360,000 compounds, 1.6% hits; AID 686970;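 further: NT is the 2HG producing partner of a matched IDH1 knockdown line; nearly all actives have a fitted effect of over 55% in size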
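Luminescent CellTiter-Glo readout after 48 hours of compound exposure at 37 degrees C defined viability of HT-1080-NT cells. Activity was normalized to DMSO wells and cell-free media wells; concentration-response curves were fitted and assigned curve classes.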
HepG2 tox = HepG2 cytotoxicity, counter-screen for TGF-b inhibitors. HepG2 CAGA-GFP viability, ATP luminescence, 18 h. Potency, µM (doses to about 46.1 µM), hits mostly cytotoxic. 410,000 compounds, 0.76% hits
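CellTiter-Glo luminescence gave cytotoxicity after 18 hours at 37 degrees C. The cells were HepG2 CAGA-GFP in 1% FBS DMEM, stimulated with 500 pg/mL TGF-beta after compound addition. %Activity was normalised to no-cell wells (complete cell-killing) and DMSO (no toxicity), and curves were fitted and classified.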
KB-V1 MDR tox = kills drug-selected multidrug resistant KB-V1 cells; Potency, µM (series often up to 46.1 µM), actives largely listed as cytotoxic; KB-V1 MDR cells viability, CellTiter-Glo, 72 h; 400,000 compounds, 3.4% hits; further: nearly all actives have a fitted effect of over 60% in size
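Cytotoxicity via CellTiter-Glo luminescence after 72 h compound exposure at 37 degrees C. Cells: drug-selected KB-V1 line, DMEM phenol-red free plus 10% FBS. Compounds tested at multiple concentrations; normalized data fitted to concentration-effect curves.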
Hits are given with their value; i = inactive; ? = inconclusive; nt = no result given; ! = repeats disagree; [ ] = another dose, or the depositor's remark. The call rests on the fitted dose curve; in most records, active means well fitted curve in the direction sought with a large enough effect; inconclusive means small, poorly fitted or top-dose-only effect, or another doubt; inactive means no such curve, though single readings can be large; an effect the other way counts as inactive or inconclusive.

SMILES	HT1080 IDH1KD tx	KB-3-1 tox	TGFb SMAD3 inh	HT1080-NT tox	HepG2 tox	KB-V1 MDR tox
O=P(O)(O)c1cc(-c2ccccc2)oc1-c1ccccc1	i	i	i	i	i	i
COc1cccc(NC(=O)CN2CCN(S(=O)(=O)c3ccc(F)cc3)CC2)c1	i	i	i	i	i	i
CCOc1cc(C)c(S(=O)(=O)Nc2ccc3cn[nH]c3c2)cc1C	i	21µM	?	i	i	?
COc1cccc(NS(=O)(=O)c2ccc3[nH]cc(C(=O)N(C)C4CCCCC4)c(=O)c3c2)c1	nt	nt	?	nt	i	nt
O=C(Nc1cccc(F)c1)c1cc(S(=O)(=O)NCCC2=CCCCC2)ccc1F	?	?	?	?	14.1µM	i
CCC(C)NC(=O)Cn1c(=O)n(-c2ccc(Cl)c(Cl)c2)c(=O)c2c(C)c(C(=O)N(CC)CC)sc21 (centres undefined)	nt	i	i	nt	i	i
CC(=Nc1ccc(Br)cc1)c1sc2ccccc2c1O	i	i	i	i	i	i
Cc1ccc(S(=O)(=O)Nc2cc(Br)cc3cccnc23)cc1	nt	nt	?	nt	i	nt
O=C(Nc1ccc(F)cc1)C(c1ccccc1)N1CCN(c2ccncc2)CC1 (centres undefined)	i	i	nt	i	nt	i
CCOc1ccc(N(CC)C(=O)CCNC(=O)Cn2ccc3ccccc3c2=O)cc1	i	i	i	i	i	23.1µM
O=C(Nc1nc(-c2ccc(Cl)cc2)cs1)NC1CCCCC1	?	?	11µM	i	i	13µM
CCCCn1nc(C(=O)NCc2ccccc2CN2CCCC2)c2ccccc2c1=O	i	i	i	i	i	i
O=C(CCn1nnc2ccccc21)Nc1nnc(Cc2ccccc2)s1	i	i	i	i	i	16µM
CC(=O)Oc1ccccc1N(C(C)=O)S(=O)(=O)c1ccc2ccccc2c1	i	i	i	i	i	i
COc1ccc(CC(=O)N2CCc3cc(OC)c(OC)cc3C2COc2cc(C)cc(C)c2)cc1OC (centres undefined)	nt	?	14µM	nt	i	i
O=S(=O)(c1ccc(F)cc1)N1CCN(c2nc(-c3ccc(F)cc3)nc3cc(Cl)ccc23)CC1	nt	nt	i	nt	i	nt
CC(=O)Nc1cccc(-c2ccnc3c2CC(C(=O)Nc2ccccc2)O3)c1 (centres undefined)	i	i	i	i	i	i
CCOC(=O)C(C)Oc1cccc2c(=O)n(CC(=O)NCCc3ccccc3)ccc12 (centres undefined)	i	i	i	i	i	i
CC1CCCC(NCC(O)COC(c2ccc(F)cc2)c2ccc(F)cc2)C1C (centres undefined)	21µM	?	?	16µM	22µM	18µM
CN(Cc1c(F)cccc1Cl)c1ccc(S(=O)(=O)N2CCOCC2)cn1	i	?	i	i	i	18.4µM
Cc1cc(Br)cn2c(Cc3ccsc3)c(-c3ccccc3)nc12	i	i	?	i	i	i
CCOc1ccc(-c2cc(CCCC(=O)Nc3cccc(OC)c3)no2)cc1	18µM	?	i	?	i	?
CCOC(=O)C1CCCN(C(=O)c2cc(-c3ccc(C)cc3)nc3ccccc23)C1 (centres undefined)	i	i	i	i	i	12µM
c1ccc(CCNc2ccc3ncc(-c4cccc5ccccc45)n3n2)nc1	i	i	?	i	i	13µM
CN1C(=S)N(c2cccnc2)C(=O)/C1=C\c1ccc(C(C)(C)C)cc1	?	?	22µM	?	i	?
SMILES	HT1080 IDH1KD tx	KB-3-1 tox	TGFb SMAD3 inh	HT1080-NT tox	HepG2 tox	KB-V1 MDR tox
CC1(C)CC(=O)C=C(c2ccc(-c3ccccc3)cc2)C1=O	i	i	i	i	i	i
O=C1/C(=C/c2ccccc2)CCc2ccc(Cl)nc21	18µM	i	20µM	?	i	21µM
CN(C)CCCN(C(=O)c1ccc(C(=O)c2ccccc2)cc1)c1nc2cc3c(cc2s1)OCCO3	?	i	14µM	?	i	i
Cc1cccc(C)c1NC(=O)C(c1ccc(-c2ccccc2)cc1)n1c(=O)c(-c2cc3ccccc3[nH]2)nc2ccccc21 (centres undefined)	i	i	nt	i	nt	i
COC(=O)[C@]12CCCCC=C1N(Cc1ccc3c(c1)OCO3)C(=O)[C@H](CC(=O)NCc1cccc3ccccc13)C2	i	?	nt	?	nt	23.1µM
Cc1ccc(S(=O)(=O)N2CCCN(Cc3nc4ccccc4c(=O)[nH]3)CC2)cc1	i	i	i	i	i	i

Source: PubChem
